# High-throughput results: PubChem, National Center for Advancing Translational Sciences (NCATS)
# Shown is part of a subset that was picked to be rich in hits.
# NS1 inh: influenza NS1 inhibition; AID 2326; 270,000 tested, 0.4% active; Potency, µM (titrated, usually from 46.1 µM), inactives show top-dose activity, positive = more growth; also: potency is read from the fitted curve at half-maximal effect; actives are rising curves; nearly all actives have a fitted effect of over 50% in size
#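 A cell-based growth assay was used: compounds that relieve NS1-induced slow growth of budding yeast raise OD600. Assay medium was yeast nitrogen base with ammonium sulphate and -URA supplement, pH 6.0, with 2% galactose.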
# LmPK inh: LmPK (Leishmania mexicana) enzyme inhibition | AID 1721 | Potency, µM (titrated, usually from 57.5 µM), for the others: top-dose activity change, negative = inhibition, most hits filed as inhibitors | Q27686 | 290,000 tested, 0.37% active | purified LmPK, Kinase-Glo ATP luminescence, 1 h; active = well fitted curve in the direction sought with a large enough effect; inconclusive = small, poorly fitted or top-dose-only effect, or another doubt; inactive = no such curve, though single readings can be large; an effect the other way counts as inactive or inconclusive; also: potency is read from the fitted curve at half-maximal effect; % is scaled to controls: 0 for no effect and ±100 for the full control effect
# Target sequence (Q27686 whole entry, looked up): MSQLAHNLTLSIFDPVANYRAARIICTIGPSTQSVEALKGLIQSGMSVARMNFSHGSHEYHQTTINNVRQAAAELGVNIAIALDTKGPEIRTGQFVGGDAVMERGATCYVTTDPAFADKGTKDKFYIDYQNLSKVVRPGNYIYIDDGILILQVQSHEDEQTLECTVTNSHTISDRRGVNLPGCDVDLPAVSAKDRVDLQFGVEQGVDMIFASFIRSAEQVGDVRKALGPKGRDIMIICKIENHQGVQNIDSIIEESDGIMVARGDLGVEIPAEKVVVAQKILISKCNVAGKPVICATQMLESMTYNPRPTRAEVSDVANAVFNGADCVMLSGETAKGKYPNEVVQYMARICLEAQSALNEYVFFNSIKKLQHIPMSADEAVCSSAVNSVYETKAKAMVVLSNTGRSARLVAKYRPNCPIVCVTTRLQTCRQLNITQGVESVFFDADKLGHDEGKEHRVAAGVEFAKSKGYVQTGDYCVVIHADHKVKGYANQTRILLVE
#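 Purified LmPK (0.1 nM) converted ADP (0.1 mM) to ATP with PEP (0.5 mM) in imidazole buffer pH 7.2 with KCl and MgCl2, 1 h at room temperature. ATP was read by Kinase-Glo luminescence; data normalized to uninhibited and no-enzyme controls.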
# Shiga toxin inh: blocks Shiga toxin action in Vero cells; Vero cells, Shiga toxin protein synthesis inhibition reporter; inhibition, % at 38.7 µM; 290,000 tested, 9.2% active; in the data active = inhibition mostly above about 28%, no sharp cut-off; inactive = mostly below about 43%; also: 0% is about no effect
# SARS PLP yeast: inhibitors of SARS-CoV papain-like protease in yeast. Potency, µM (highest dose often 32.9 µM), for the others: at the top dose activity, positive = growth rescue, most hits filed as activators. S. cerevisiae expressing SARS-CoV PLpro, growth rescue. 330,000 tested, 0.19% active. AID 485353; also: potency is read from the fitted curve at half-maximal effect; 0% is about no effect; nearly all actives have a fitted effect of over 55% in size
# Tb PYK inh: blocks Trypanosoma brucei pyruvate kinase | Q57TT1 | TbPYK enzyme, Kinase-Glo Plus ATP luminescence, 45 min | Potency, µM (series often up to 76.8 µM), for the others: at the highest dose activity, negative = inhibition, usual class: inhibitors | 410,000 tested, 0.12% active | AID 624173; active = well fitted curve in the direction sought with a large enough effect; inconclusive = small, poorly fitted or top-dose-only effect, or another doubt; inactive = no such curve, though single readings can be large; an effect the other way counts as inactive or inconclusive; also: potency is read from the fitted curve at half-maximal effect; % is scaled to controls: 0 for no effect and ±100 for the full control effect; nearly all actives have a fitted effect of over 50% in size
#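 Assay buffer: 50 mM TEA pH 7.2, 100 mM KCl, 10 mM MgCl2, 0.05% BSA, 0.01% Tween-20. Pyruvate kinase from T. brucei plus substrate met compound, then ADP (130 uM final). Luminescence was read post 45 min RT.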
# Cycloheximide cs: counter-screen hit for Shiga toxin inhibitors, cycloheximide; AID 2314; cell reporter, cycloheximide protein synthesis inhibition counterscreen; max response, %; 300,000 tested, 12% active; in the data active = max response mostly above about 13%, no sharp cut-off; inactive = mostly below about 14%; also: read at 38.3 µM for the half of the compounds with a filed dose; 0% is about no effect
# Flu NS1 inh: influenza NS1 function inhibition validation; shares compounds with NS1 inh; influenza NS1 function cell assay, 15-point titration; activity change, negative = inhibition, % at 32.9 µM; 1,400 tested, under 10 active; AID 492980; also: 0% is about no effect
# PR8 titer: influenza virus titer reduction, NS1 project | shares compounds with NS1 inh | MDCK infected influenza A/PR/8/34, virus titer TCID50; stronger effect = lower value | virus titer (log TCID50), log10 TCID50 at 5 µM | 95 tested, 30% active; call rule not given here
# * marks the source's active call; other numbers are inactive results; i = inactive; ? = inconclusive; . = not tested or not shown. Unless noted, calls follow the shape of the full dose curve.
SMILES,NS1 inh,LmPK inh,Shiga toxin inh,SARS PLP yeast,Tb PYK inh,Cycloheximide cs,Flu NS1 inh,others
O=C1NC(=O)C2(CCCc3ccc([N+](=O)[O-])cc32)N1 (stereo unspecified),.,.,.,.,-13.1%,.,.,
COc1ccc(OC)c(S(=O)(=O)N(C)CC(=O)O)c1,1.78µM*,0.2%,-18.5,1.3%,-4.3%,-6.3,3.5,
CCOC(=O)C1CCN(C(=O)c2cc3ccc4ccc(C)[nH]c4c3n2)CC1,.,.,.,.,2.9%,.,.,
O=C1CN(C(=O)COC(=O)c2ccc(N3CCCCCC3)c([N+](=O)[O-])c2)c2ccccc2N1,10µM*,3.1%,-7.5,-4.5%,-1.8%,-2.9,20.7,
COc1ccc(CCCN2CCC(CN3C(=S)NC[C@@H]3Cc3ccccc3)CC2)cc1OC,.,.,.,.,-5.3%,.,.,
Cc1nn(-c2ccccc2)c2sc(-c3n[nH]c(=S)o3)cc12,2.51µM*,-4.7%,0.6,-36.0%,-20.0%,-0.8,?,
O=C(NC(=S)Nc1ccc(N2CCCC2)cc1)c1ccccc1[N+](=O)[O-],?,1.6%,39.9*,13.7%,-12.9%,13.3,2.1,
Cc1ccccc1-n1c(=O)cc(NCc2ccc3c(c2)OCO3)[nH]c1=O,?,7.1%,-3.6,11.8%,2.5%,-2.3,10.0,
CC(=O)Nc1ccc2c(c1)OCCOCCOc1cc(NC(C)=O)ccc1OCCO2,4.2%,0.1%,-5.7,-0.9%,-2.9%,-2.2,.,
N#C/C(=C(/O)COc1ccccc1)c1nc2ccccc2s1,.,-1.2%,-18.4,.,-1.7%,-2.6,.,
C/C(=N\NC(=O)c1c(Br)c(C)nn1C)c1cccc(NC(=O)C2CCC2)c1,-28.1%,-3.9%,25.0,-21.5%,6.0%,11.6,.,
N#CC1=C(N)NC(SCC(=O)O)=C(C#N)C12CCCC2,2.24µM*,3.8%,21.9,11.1%,0.2%,3.0,0.2,
COc1ccc(CSc2nc(O)cc(=O)n2CC(C)C)cc1F,3.55µM*,-4.6%,-5.4,1.1%,1.4%,-4.7,?,
Cc1cc2cc(CNC(=O)Nc3cccc(Cl)c3)ccc2n1C,?,-7.0%,32.2,-5.5%,1.1%,5.2,16.3,
CCC(C(=O)Nc1ccc(C(=O)O)cc1NC(=O)C(CC)c1ccccc1)c1ccccc1 (stereo unspecified),11.2µM*,2.0%,9.9,9.2%,0.2%,0.7,6.1,
O=C(COC(=O)c1ccc[nH]c1=O)Nc1ccc(S(=O)(=O)N2CCCC2)cc1,11.2µM*,3.2%,-14.3,-1.5%,-0.1%,-1.3,3.0,PR8 titer=7.66
CCc1ccc(N=C2NC(=O)/C(=C/c3ccc(OCC(=O)O)c(OC)c3)S2)cc1,11.2µM*,-2.7%,-1.7,-0.7%,-5.8%,1.0,46.2,
Cc1nc2nc(-c3ccccc3)[nH]n2c(=O)c1C,-1.8%,-9.8%,44.4,6.0%,-2.2%,14.6,.,
CCCCCC(O)(c1ccc(OCC)cc1)C(CN1CCOCC1)c1ccccc1 (stereo unspecified),2.4%,-2.0%,-3.0,-2.9%,3.2%,0.3,.,
COC(=O)/C(=C\c1ccc2c(c1)c1ccccc1n2C)NC(=O)c1ccccc1,2.5%,0.6%,2.4,-10.8%,14.8%,5.8,.,
CCC(=O)Nc1cccc(-n2nnnc2SCC(=O)NCc2ccco2)c1,-6.7%,-3.4%,28.8,0.8%,-6.4%,8.1,.,
COc1cccc(C2=NOC(C(=O)Nc3cccc(C(C)=O)c3)C2)c1 (stereo unspecified),2.82µM*,0.2%,-8.0,-11.5%,2.4%,4.4,0.0,
CC(C)(C)C1CCc2onc(C(=O)Nc3ccc(F)cc3F)c2C1 (stereo unspecified),?,-3.6%,6.1,2.3%,-15.5%,-2.9,?,
